D1 antagonist – blocks dopamine activation of the human D1 receptor | P21728 | HEK293 TREx D1 cells, calcium flux, dopamine EC80; hits give low values | AID 504652 | hit rate 3.2% among 360,000 | activity change, negative = inhibition, % at 10 µM; in the data active = activity change below about -30%; also: % is scaled to controls: 0 for no effect and ±100 for the full control effect
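Tetracycline-induced HEK293 Trex D1 cells, force-coupled to calcium, dye-loaded; compounds added and read 180 s, then EC80 dopamine added and calcium flux tracked kinetically another 180 s.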
D1 agonist – activates the human D1 dopamine receptor; HEK293 T-REx D1 cells, calcium flux, agonist mode; activation, % at 2 µM; hit rate 1% among 360,000; AID 504660; also: 0% is about no effect
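Inducible HEK293 T-REx D1 cells, force-coupled to calcium signalling, were plated at 4000 cells/well with tetracycline and held overnight at 30 C. After no-wash calcium dye loading, compound-evoked calcium rise over 180 s flagged agonists.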
D1 PAM – enhances dopamine response at the human D1 receptor; AID 504651; HEK293 TREx D1 cells, calcium flux, dopamine EC20 potentiation; hit rate 0.036% among 360,000; potentiation, % at 10 µM; P21728; in the data active = potentiation above about 30%; also: 0% is about no effect
TRHR agonist – TRH receptor (human) agonism. P34981. TRHR cells, calcium flux fluo-8, FDSS agonist mode. activation, % at 2 µM. hit rate 0.18% among 360,000; also: 0% is about no effect
Target sequence (P34981 whole entry, looked up): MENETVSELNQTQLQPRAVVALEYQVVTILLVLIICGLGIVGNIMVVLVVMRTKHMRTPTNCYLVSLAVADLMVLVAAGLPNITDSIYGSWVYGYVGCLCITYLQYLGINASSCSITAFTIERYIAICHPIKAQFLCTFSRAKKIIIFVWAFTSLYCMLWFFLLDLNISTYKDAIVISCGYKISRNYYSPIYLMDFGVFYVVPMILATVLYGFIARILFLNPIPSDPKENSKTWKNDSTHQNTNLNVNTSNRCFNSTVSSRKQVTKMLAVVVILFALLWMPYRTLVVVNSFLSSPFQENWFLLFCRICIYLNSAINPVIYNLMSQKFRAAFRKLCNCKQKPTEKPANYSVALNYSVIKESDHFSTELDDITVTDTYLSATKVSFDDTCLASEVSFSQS
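Steps: seed TRHR cells overnight; add fluo-8 no-wash Ca dye, RT 30 min–1.5 h; record 10 s baseline; pin-transfer compounds; monitor fluorescence 1 cycle/s for the agonist window. Calcium increases flag candidate agonists.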
TRHR enhancer – allosterically enhances the human TRH receptor; P34981; TRHR cells, fluo-8 calcium fluorescence, EC20 TRH enhancement; enhancement, % at 2 µM; hit rate 0.66% among 360,000; AID 493056; in the data active = enhancement above about 30%; also: 0% is about no effect
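TRHR-expressing cells loaded with fluo-8 calcium dye were read kinetically (ex 480/em 530) during compound addition, then stimulated with an EC20 of TRH (10 nM final). Enhancement of the Gq-mediated intracellular calcium response was scored.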
The depositor's hits bear a star. This is a sample that favours compounds with a hit; in the whole collection about 4.7% have one here. Rule as the data show it, unless noted: active = activation above about 30%; inactive = the rest.

SMILES | D1 antagonist | D1 agonist | D1 PAM | TRHR agonist | TRHR enhancer
Cc1ccc(CNC(=O)C(=O)NCC2OCCN2S(=O)(=O)c2ccc(C)cc2)cc1 (stereo not drawn) | -12 | 2 | 1 | 2 | -5
Clc1ccc(OCCOCCNCc2ccccc2)cc1Cl | -26 | 47* | -5 | 2 | 3
Cc1ccc(-c2nn(-c3ccc(F)cc3F)c3c2cnc2ccc(F)cc23)cc1 | -21 | -1 | 0 | 1 | -1
O=C(NCCCN1CCOCC1)c1ccco1 | -35* | 2 | -3 | 0 | 2
NCc1nc2cccnc2n1Cc1ccccc1Cl | -31* | 0 | -2 | -1 | -3
COc1cc2nc(SCC(=O)Nc3cccc(C)c3)n3nc(-c4ccccc4)nc3c2cc1OC | -5 | 0 | 7 | -1 | 4
O=[N+]([O-])c1cc(CSC2=NCCN2)ccc1O | -55* | 0 | 2 | 0 | 0
O=C(CSc1nc2c([nH]c3ccccc32)c(=O)n1-c1ccccc1)N1CCc2ccccc21 | -11 | 0 | -1 | 0 | 1
CCOc1ccc(OCC)c(NC(=O)CCc2nc3cccnc3n2-c2ccccc2)c1 | -9 | 2 | -1 | -1 | 5
O=[N+]([O-])c1ccc(O)c(/C=N/NC(=S)Nc2ccc(Cl)cc2Cl)c1 | -40* | 12 | -12 | 1 | -14
CN(C)S(=O)(=O)c1ccc(NC(=O)C2COc3ccccc3O2)cc1 (stereo not drawn) | 1 | 4 | -4 | -1 | 3
CCc1ccc(Oc2c(C(F)(F)F)oc3c(CN4CCCC(C)C4)c(O)ccc3c2=O)cc1 (stereo not drawn) | 10 | 1 | -1 | 0 | 8
NC[C@@H]1O[C@H](C23CC4CC(CC(C4)C2)C3)Cc2c1ccc(O)c2O | -78* | 118* | -5 | 0 | 3
Cc1cc(/C=C(\C#N)C(=O)NCc2cccs2)c(C)n1-c1ccc([N+](=O)[O-])cc1 | -56* | 4 | -11 | 1 | -4
CCC(=O)Nc1ccc2c(c1)C(=O)c1ccccc1C2=O | -3 | 0 | -3 | 0 | 4
Cc1cccc(-c2nc3ccccc3n2Cc2ccccc2)c1 | -49* | 53* | 0 | -1 | -5
CCCCc1ccc(CC(=O)Nc2cc(S(=O)(=O)N3CCOCC3)ccc2O)cc1 | 18 | 3 | 5 | 0 | -2
CCc1ccc(NC(=S)NC2CC3CCCC(C2)N3Cc2ccccc2)cc1 (stereo not drawn) | -29 | 20 | 1 | 0 | 7
Cc1ccc(C)c(-c2ccc(=O)n(C(C)C(=O)Nc3ccccc3C(F)(F)F)n2)c1 (stereo not drawn) | 3 | 8 | -2 | 0 | -5
COC(=O)CN1C(=S)N(c2ccc(OC)cc2)C(=O)/C1=C/c1ccc(OC)cc1 | -4 | 6 | 1 | 1 | 3
C[C@H](NC(=O)N1CCn2c1nc1ccccc12)C(=O)NC1CC1 | -85* | -2 | -3 | 0 | -23
CCN(c1ccccc1)S(=O)(=O)c1ccc(NC(=O)c2cc(=O)c3ccc(C)c(C)c3o2)cc1 | 6 | 5 | -2 | -1 | 2
COc1ccc(C(=O)NC(=S)Nc2cc3oc4ccccc4c3cc2OC)cc1 | -78* | 3 | -7 | 1 | -1
S=c1[nH]ncn1/N=C/c1ccc(Br)cc1 | 12 | 0 | 3 | -1 | -7
Cc1cc([N+](=O)[O-])nn1Cc1ccc(C(=O)N/N=C/c2ccc(O)cc2O)cc1 | -33* | 1 | -5 | 0 | 3
SMILES | D1 antagonist | D1 agonist | D1 PAM | TRHR agonist | TRHR enhancer
COc1cc2oc3ccccc3c2cc1N(CC(=O)N(C)C)S(=O)(=O)c1ccccc1 | -5 | 1 | 0 | 1 | -7
CCN(C(=O)CSc1nc2ccccc2c2nc(CCn3c(C)nc4ccccc43)nn12)c1cccc(C)c1 | -7 | 4 | -3 | -1 | -2
Cc1cc(Cl)ccc1NC(=O)CCC(=O)N/N=C/c1cc([N+](=O)[O-])ccc1O | -9 | 1 | 13 | -2 | -2
CCOc1ccc(-c2nnc(NC(=O)CCCOc3cccc(C)c3)o2)cc1 | -33* | 4 | 3 | 0 | 2
CCCn1cnc2c(sc3nc4c(cc32)CSC(C)(C)C4)c1=O | -41* | 3 | -4 | 0 | 3
Cc1ccsc1C1C=C(c2cccc(Br)c2)Nc2ncnn21 (stereo not drawn) | 7 | 43* | -1 | 24 | -2
Cc1c(N=C/C=C2\N(C)c3ccccc3C2(C)C)c(=O)n(-c2ccccc2)n1C | 5 | 6 | -2 | 1 | -2
CC(C)Oc1ccc(C(=O)Nc2cc(S(=O)(=O)N3CCOCC3)ccc2N2CCOCC2)cc1 | -40* | 1 | -1 | -1 | 4
CCOc1ccccc1N(CC(=O)N1CCOCC1)S(=O)(=O)c1ccccc1 | -1 | 2 | -3 | 83* | 5
Cc1ccnc2nc(C(=O)NC3CCCc4ccccc43)nn12 (stereo not drawn) | -52* | 3 | -1 | -1 | 1
COc1ccc(OCC2c3cc(OC)c(OC)cc3CCN2C(=O)c2ccc(F)cc2)cc1 (stereo not drawn) | 12 | 5 | 3 | 0 | 1
CCOc1ccc(CCNC(=O)c2cn(C)c3ccc(S(=O)(=O)N4CCCCCC4)cc3c2=O)cc1OCC | 6 | 0 | 1 | 0 | -5
Cc1cccc(Oc2nc3ccccn3c(=O)c2/C=C(\C#N)c2nc3ccccc3s2)c1C | -6 | -1 | -3 | 0 | 18
Cc1ccc2c(nc3s/c(=C/c4cccs4)c(=O)n32)c1C | 2 | 2 | 1 | -1 | 0
Cc1c(NS(=O)(=O)c2ccc(C(=O)NCc3ccc(F)cc3)cc2)c(=O)n(-c2ccccc2)n1C | -36* | 0 | -9 | 0 | 2
O=c1cc(-c2c(F)c(F)c(F)c(F)c2F)oc2ccccc12 | -1 | 10 | -1 | 1 | -4
O=C(CCCOc1ccccc1)NCCc1ccccc1 | -2 | 2 | -2 | -1 | -8
COc1ccc(/C=C/C(=O)OCC(=O)Nc2cc(C(N)=O)cc(C(N)=O)c2)cc1 | -11 | 1 | -3 | 0 | -6
COc1ccc(C(=O)/C(=C\c2ccco2)N2C=CC=CC2=C(C#N)C#N)cc1 | -41* | 9 | -8 | 0 | -7
CCc1cccc(NC(=O)Nc2csc3c2CCCC3)c1 | -30* | 15 | -4 | 0 | 14
COc1ccc(CNS(=O)(=O)c2ccc(F)c(C(=O)Nc3ccccc3OC)c2)cc1 | -37* | 3 | -7 | -1 | -4
Cc1ccc(CSCCNC(=O)c2cccc([N+](=O)[O-])c2)cc1 | -43* | 19 | -7 | -1 | 8
COc1ccc(NC(=O)CC(=O)Nc2ccc(OC)cc2OC)c(OC)c1 | -89* | 4 | -6 | 1 | 5
Cc1ccc(CNC(=O)C2CCCN2C(=O)Nc2ccc(F)cc2)cc1 (stereo not drawn) | 18 | 2 | 6 | 0 | 7
COc1ccccc1-c1cc2nc(C)c(CCC(=O)NCCc3ccc(SC)cc3)c(C)n2n1 | -47* | 8 | -6 | -1 | -11
Cc1ccc(S(=O)(=O)c2nnn3c2nc(N2CCN(c4ccc(F)cc4)CC2)c2cc(Cl)ccc23)cc1C | -6 | 1 | -5 | 0 | -4
O=C(COc1ccc2c3c(c(=O)oc2c1)CCCC3)NCCCN1CCOCC1 | -30* | 9 | -9 | 0 | 1

From PubChem
